The record followed here is PubChem BioAssay (EPA / NIEHS).

As usually defined, the AC50 is the concentration at which the activity in the assay is half-maximal.

Calls of active or inactive are those of the source. Rule for the calls: active = hit-call score of the fitted dose curve at least 0.9, where 1 is the maximum; inactive = score below 0.9.

Holding throughout (conditions): mRNA level, 48 h; actives raise or lower the signal
Read-out in assay [1]: DNA damage-inducible transcript 3 (DDIT3), DDIT3 (gene 1649)
Briefly: LTEA_HepaRG_DDIT3: Life Technologies and Expression Analysis (LTEA) Assay for DNA damage-inducible transcript 3 (DDIT3) using HepaRG (AID 2283488). The procedure, abridged:
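Eight-point concentration-response (100 uM highest, half-log dilutions) in HepaRG, 48 h, duplicate wells. Endpoint: qRT-PCR mRNA, normalized (ACTB, GAPDH, POLR2A), bidirectional fitting with DMSO as baseline.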

Read-out in assay [2]: Pro-epidermal growth factor (Homo sapiens) (UniProt P01133)
Briefly: LTEA_HepaRG_EGF: Life Technologies and Expression Analysis (LTEA) Assay for Epidermal growth factor (EGF) using HepaRG (AID 2283489). The procedure, abridged:
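qRT-PCR readout of EGF transcript after 48 h chemical exposure of HepaRG cells; eight concentrations from 100 uM down in half-log steps, duplicate wells, 0.5% DMSO vehicle. Bidirectional curve fitting against DMSO baseline.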

Read-out in assay [3]: Early growth response protein 1 (EGR1) transcription factor, EGR1 (gene 1958)
Briefly: LTEA_HepaRG_EGR1: Life Technologies and Expression Analysis (LTEA) Assay for Early growth response protein 1 (EGR1) transcription factor using HepaRG (AID 2283490). The method in brief: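 HepaRG, 48 h exposure, 8-pt half-log series from 100 uM, 0.5% DMSO vehicle; EGR1 transcript by TaqMan qRT-PCR (Fluidigm array), housekeeping-normalized; bidirectional fit relative to DMSO baseline.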

Read-out in assay [4]: Cytochrome P450 3A7 (Homo sapiens) (UniProt P24462)
The assay is described as follows: LTEA_HepaRG_CYP3A7: Life Technologies and Expression Analysis (LTEA) Assay for CYP3A7 using HepaRG (AID 2283492). The method in brief:
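CYP3A7 transcript levels were read by TaqMan qRT-PCR on Fluidigm arrays after 48 h chemical exposure of human HepaRG cells, with housekeeping-gene normalisation. Eight half-log concentrations up to 100 uM in 0.5% DMSO were tested in duplicate.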

Read-out in the next assay: CYP3A5 (gene 1577)
Briefly: LTEA_HepaRG_CYP3A5: Life Technologies and Expression Analysis (LTEA) Assay for CYP3A5 using HepaRG (AID 2283493). The method in brief:
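Readout was CYP3A5 mRNA by qRT-PCR. HepaRG cultures were exposed for 48 h in serum-free induction medium to chemicals at up to 100 uM, and responses were fitted in both directions relative to DMSO vehicle.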

Read-out in assay [5]: Fatty Acid-Binding Protein 1 (FABP1), FABP1 (gene 2168)
Briefly: LTEA_HepaRG_FABP1: Life Technologies and Expression Analysis (LTEA) Assay for Fatty Acid-Binding Protein 1 (FABP1) using HepaRG (AID 2283494). The method in brief: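 qRT-PCR readout of FABP1 transcript (normalized to three housekeeping genes) after 48 h chemical exposure of HepaRG cells; eight concentrations, half-log steps, max 100 uM, 0.5% DMSO vehicle; gain or loss fitted relative to DMSO baseline.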

Read-out in assay [6]: Cytochrome P450 4A22 (Homo sapiens) (UniProt Q5TCH4)
Briefly: LTEA_HepaRG_CYP4A22: Life Technologies and Expression Analysis (LTEA) Assay for Cytochrome P450 4A22 (CYP4A22) using HepaRG (AID 2283495). The method in brief:
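HepaRG, 48 h post-plating -> serum-free induction medium; dosed 48 h, duplicate, 8 conc. (100 uM top, half-log), 0.5% DMSO. Readout: CYP4A22 mRNA by qRT-PCR, ACTB/GAPDH/POLR2A normalization; gain/loss fit relative to DMSO.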

Read-out in assay [7]: Cytochrome P450 7A1 (Homo sapiens) (UniProt P22680)
Briefly: LTEA_HepaRG_CYP7A1: Life Technologies and Expression Analysis (LTEA) Assay for Cytochrome P450 7A1 (CYP7A1) using HepaRG (AID 2283496). The procedure, abridged:
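Using 0.5% DMSO as vehicle and baseline, chemicals were tested in duplicate over an 8-point range from 100 uM on HepaRG cells for 48 h; qRT-PCR signals were normalised to ACTB, GAPDH and POLR2A.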

Read-out in assay [8]: Glutathione S-Transferase (GSTA2), GSTA2 (gene 2939)
The assay is described as follows: LTEA_HepaRG_GSTA2: Life Technologies and Expression Analysis (LTEA) Assay for Glutathione S-Transferase (GSTA2) using HepaRG (AID 2283497). The method in brief: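 qRT-PCR readout of GSTA2 transcript, normalized to three housekeeping genes, fitted bidirectionally against 0.5% DMSO baseline. Differentiated HepaRG cells received compound for 48 h at 8 concentrations (top 100 uM, half-log steps).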

Read-out in assay [9]: Glutamate-cysteine ligase catalytic (GCLC), GCLC (gene 2729)
Briefly: LTEA_HepaRG_GCLC: Life Technologies and Expression Analysis (LTEA) Assay for Glutamate-cysteine ligase catalytic (GCLC) using HepaRG (AID 2283498). The method in brief: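 HepaRG, 48 h exposure, 8-pt half-log series from 100 uM, 0.5% DMSO vehicle; TaqMan qRT-PCR for GCLC mRNA, housekeeping-normalized; bidirectional curve fit vs DMSO baseline.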

Read-out in assay [10]: growth arrest and DNA damage 45 (GADD45G), GADD45G (gene 10912)
Briefly: LTEA_HepaRG_GADD45G: Life Technologies and Expression Analysis (LTEA) Assay for growth arrest and DNA damage 45 (GADD45G) using HepaRG (AID 2283499). The method in brief:
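HepaRG, 48 h exposure, top 100 uM, half-log 8-point series, 0.5% DMSO vehicle, duplicates. Readout: GADD45G transcript by qRT-PCR (Fluidigm array), housekeeping-normalised (ACTB/GAPDH/POLR2A). Bidirectional curve fit vs DMSO baseline.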

Read-out in assay [11]: Glutamate-cysteine ligase regulatory (GCLM), GCLM (gene 2730)
Briefly: LTEA_HepaRG_GCLM: Life Technologies and Expression Analysis (LTEA) Assay for Glutamate-cysteine ligase regulatory (GCLM) using HepaRG (AID 2283500). The method in brief:
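In this multiplexed HepaRG gene-expression assay, GCLM mRNA change after 48 h treatment (8 concentrations, max 100 uM) was scored against DMSO by bidirectional curve fitting.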

Read-out in assay [12]: Glutathione S-transferase M3 (GSTM3), GSTM3 (gene 2947)
Briefly: LTEA_HepaRG_GSTM3: Life Technologies and Expression Analysis (LTEA) Assay for Glutathione S-transferase M3 (GSTM3) using HepaRG (AID 2283501). The method in brief:
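qRT-PCR read-out of GSTM3 transcript, normalized to three housekeeping genes, from human HepaRG cells after 48 h chemical exposure. Eight-point half-log series, top 100 uM, 0.5% DMSO vehicle; gain or loss fitted relative to DMSO baseline.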

Read-out in assay [13]: Heat shock 70 kDa protein 1 (HSPA1A), gene 3303
The assay is described as follows: LTEA_HepaRG_HSPA1A: Life Technologies and Expression Analysis (LTEA) Assay for Heat shock 70 kDa protein 1 (HSPA1A) using HepaRG (AID 2283502). The method in brief: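 An oxidative-stress marker readout: HepaRG cells treated 48 h in duplicate with an eight-point series (highest 100 uM) had HSPA1A mRNA quantified by TaqMan qRT-PCR. Activity was fitted in both directions using 0.5% DMSO as baseline.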

Read-out in assay [14]: Hypoxia-inducible factor 1-alpha (Homo sapiens) (UniProt Q16665)
The assay is described as follows: LTEA_HepaRG_HIF1A: Life Technologies and Expression Analysis (LTEA) Assay for Hypoxia-inducible factor 1 (HIF1A) Trancription factor using HepaRG (AID 2283503). The method in brief: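 Gain- or loss-of-signal HIF1A mRNA changes are fitted against a DMSO baseline. HepaRG cultures receive eight concentrations, highest 100 uM, for 48 h in serum-free induction medium with 0.5% DMSO.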

Read-out in assay [15]: 3-Hydroxy-3-Methylglutaryl-CoA Synthase 2 (HMGCS2), HMGCS2 (gene 3158)
The assay is described as follows: LTEA_HepaRG_HMGCS2: Life Technologies and Expression Analysis (LTEA) Assay for 3-Hydroxy-3-Methylglutaryl-CoA Synthase 2 (HMGCS2) using HepaRG (AID 2283504). The procedure, abridged:
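qRT-PCR read-out of HMGCS2 transcript, normalised to three housekeeping genes, in HepaRG cells after 48 h chemical exposure. Eight-point curves from 100 uM, half-log dilutions, 0.5% DMSO vehicle; gain or loss fitted relative to DMSO baseline.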

Read-out in the next assay: HGF (gene 3082)
Briefly: LTEA_HepaRG_HGF: Life Technologies and Expression Analysis (LTEA) Assay for Hepatocyte Growth Facto (HGF) using HepaRG (AID 2283505). The procedure, abridged: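 HepaRG, 48 h dosing, 8-pt half-log series from 100 uM in 0.5% DMSO, duplicates. Readout: TaqMan qRT-PCR of HGF mRNA, housekeeping-normalized; bidirectional curve fit vs DMSO baseline.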

Read-out in assay [16]: Insulin Like Growth Factor 1 (IGF1), IGF1 (gene 3479)
The assay is described as follows: LTEA_HepaRG_IGF1: Life Technologies and Expression Analysis (LTEA) Assay for Insulin Like Growth Factor 1 (IGF1) using HepaRG (AID 2283506). The procedure, abridged:
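Endpoint: IGF1 mRNA change by qRT-PCR, housekeeping-normalized, fitted bidirectionally relative to 0.5% DMSO vehicle. Human HepaRG cells were treated 48 h in serum-free induction medium, eight half-log concentrations topping at 100 uM.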

Read-out in assay [17]: Intercellular Adhesion Molecule 1 (ICAM1), ICAM1 (gene 3383)
The assay is described as follows: LTEA_HepaRG_ICAM1: Life Technologies and Expression Analysis (LTEA) Assay for Intercellular Adhesion Molecule 1 (ICAM1) using HepaRG (AID 2283507). The method in brief: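 HepaRG, 48 h exposure, 8-pt half-log series from 100 uM, 0.5% DMSO vehicle, duplicates. Readout: TaqMan qRT-PCR mRNA, housekeeping-normalized (ACTB/GAPDH/POLR2A). Bidirectional curve fit vs DMSO baseline.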

Read-out in assay [18]: Ezrin (EZR), EZR (gene 7430)
The assay is described as follows: LTEA_HepaRG_EZR: Life Technologies and Expression Analysis (LTEA) Assay for Ezrin (EZR) using HepaRG (AID 2283491). The procedure, abridged:
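Read-out is EZR transcript level by qRT-PCR, normalized to three housekeeping genes and fitted bidirectionally against the DMSO control. Human HepaRG cells received test chemicals for 48 h at eight half-log concentrations up to 100 uM in 0.5% DMSO.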

Chain of Cytochrome P450 3A7 (Homo sapiens) (P24462 whole entry, looked up): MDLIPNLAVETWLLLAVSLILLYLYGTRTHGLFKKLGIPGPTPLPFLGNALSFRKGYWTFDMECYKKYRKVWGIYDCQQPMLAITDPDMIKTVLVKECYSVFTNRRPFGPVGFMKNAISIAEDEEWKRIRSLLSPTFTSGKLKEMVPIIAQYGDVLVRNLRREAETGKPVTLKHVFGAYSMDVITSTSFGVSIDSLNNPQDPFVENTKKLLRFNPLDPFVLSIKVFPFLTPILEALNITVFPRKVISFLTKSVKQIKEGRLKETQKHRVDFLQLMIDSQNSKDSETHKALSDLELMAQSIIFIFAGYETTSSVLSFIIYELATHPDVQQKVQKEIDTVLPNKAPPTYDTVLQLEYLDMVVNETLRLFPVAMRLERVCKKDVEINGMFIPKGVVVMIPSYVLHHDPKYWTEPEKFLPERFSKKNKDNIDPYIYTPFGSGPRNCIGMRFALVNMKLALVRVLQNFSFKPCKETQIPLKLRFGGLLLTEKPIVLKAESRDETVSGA
Chain of Hypoxia-inducible factor 1-alpha (Homo sapiens) (Q16665 whole entry, looked up): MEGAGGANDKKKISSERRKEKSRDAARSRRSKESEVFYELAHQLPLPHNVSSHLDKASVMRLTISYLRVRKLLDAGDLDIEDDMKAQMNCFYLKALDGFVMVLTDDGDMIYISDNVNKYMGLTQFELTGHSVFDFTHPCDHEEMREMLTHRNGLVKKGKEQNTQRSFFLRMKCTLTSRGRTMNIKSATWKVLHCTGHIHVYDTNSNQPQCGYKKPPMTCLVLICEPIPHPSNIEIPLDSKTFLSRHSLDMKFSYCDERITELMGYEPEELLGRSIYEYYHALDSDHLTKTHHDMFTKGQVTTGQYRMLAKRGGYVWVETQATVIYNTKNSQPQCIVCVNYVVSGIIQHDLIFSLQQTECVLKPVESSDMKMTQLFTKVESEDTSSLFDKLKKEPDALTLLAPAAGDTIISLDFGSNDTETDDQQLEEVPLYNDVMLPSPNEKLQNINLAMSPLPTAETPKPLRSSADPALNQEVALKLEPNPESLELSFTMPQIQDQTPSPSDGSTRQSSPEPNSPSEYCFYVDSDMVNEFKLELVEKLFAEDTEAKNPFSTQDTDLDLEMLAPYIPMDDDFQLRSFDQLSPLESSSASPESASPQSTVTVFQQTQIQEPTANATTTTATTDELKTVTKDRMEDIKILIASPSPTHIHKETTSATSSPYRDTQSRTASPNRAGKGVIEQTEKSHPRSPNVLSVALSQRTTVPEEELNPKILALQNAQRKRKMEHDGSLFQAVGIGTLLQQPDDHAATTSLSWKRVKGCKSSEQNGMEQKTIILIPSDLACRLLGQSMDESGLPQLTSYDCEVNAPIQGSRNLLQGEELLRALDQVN

Regarding `CCOP(=S)(OCC)SCSC(C)(C)C`, the call in [1], in [2], in [3], in [6], in assay [8] and in assay [9] was inactive. The result (in assay [10]; in assay [11]; in assay [12]; in [13]; in [14]; with HGF (gene 3082)) was inactive. For the same molecule, the result in assay [16] and in assay [17] was inactive. Further, the AC50 in [4] was 16.5 µM (active); with CYP3A5 (gene 1577) it was 2.83 µM (active); in assay [5] it was 50 µM (active); in assay [7], 16.3 µM (active); in assay [15] it was 14.7 µM (active).

Regarding `O=C(O)C(F)(F)C(F)(F)C(F)(F)C(F)(F)C(F)(F)F`, the call (in assay [1]; in assay [2]; in assay [3]; in assay [18]; in assay [4]; in the assay with CYP3A5 (gene 1577)) was inactive. Besides, the result in assay [7], in [8], in assay [9], in [10], in assay [11] and in [13] was inactive. For the same molecule, the molecule was called inactive in assay [14], in assay [16] and in assay [17]. In addition, the AC50 in assay [5] is 12 µM (active); in assay [6], 13.3 µM (active); in assay [15], 2.41 µM (active).

Turning to `c1ccc(-c2ccccc2)cc1`, the molecule was called inactive (in assay [1]; in assay [3]; in [18]; in [4]; in the assay with CYP3A5 (gene 1577); in [5]). The outcome in assay [8], in assay [9], in assay [10], in [11], in assay [13] and in [14] was inactive. For the same molecule, the call (in assay [15]; in the assay with HGF (gene 3082); in assay [16]; in assay [17]) was inactive.

As for `O=C(NC(=O)c1cc(F)c(F)cc1Cl)Nc1cc(F)ccc1N1CCC(C(=O)O)CC1`, the result (in assay [1]; in assay [2]; in assay [3]; in [18]; in [4]; with CYP3A5 (gene 1577)) was inactive. Besides, the molecule was classed as inactive in assay [5], in [8], in [9], in assay [10], in [11] and in [13]. Further, the molecule was classed as inactive in assay [14], in assay [16] and in [17]. Also, the AC50 in assay [6] was 7.84 µM (active); in assay [7], 6.6 µM (active); in assay [15] it was 20.3 µM (active).

Consider `Nc1ccc(-c2ccc(N)cc2)cc1`, for which the molecule was called inactive (in assay [1]; in assay [2]; in assay [3]; in [18]; with CYP3A5 (gene 1577); in assay [5]). Also, the molecule was classed as inactive in assay [8], in assay [9], in assay [10], in assay [11], in assay [12] and in [13]. Also, the outcome (in [14]; in [15]; in the assay with HGF (gene 3082); in assay [16]; in [17]) was inactive. Further, the concentration at half-maximal activity (AC50) in [6] is 8.3 µM (active); in assay [7], 1.44 µM (active).

With `CCCCCCOC(=O)c1ccccc1C(=O)OCCCCCC`, the molecule was classed as inactive (in assay [1]; in assay [2]; in assay [3]; in [18]; in assay [4]; in the assay with CYP3A5 (gene 1577)). Besides, the call in [5], in assay [7], in assay [8], in assay [9], in assay [10] and in [11] was inactive. The call in assay [13], in assay [14], in assay [15], in [16] and in [17] was inactive. The AC50 in [6] is 83.9 µM (active).
